According to PubChem BioAssay AID488899 (Broad Institute, 2010):
About 2,800 (0.85%) of roughly 330,000 compounds were called active.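 Rule for the calls: active = mean inhibition across replicates of 60% or more, whatever share of single replicates reaches that level; inconclusive = some that reach 60%, reason not given; inactive = mean inhibition across replicates below 60%.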 The full list was thinned out, with actives kept by preference.

assay: inhibitors of MITF-dependent TRPM1 promoter reporter, primary screen, cell-based, SK-MEL-5, single point, luciferase (AID 488899); settings: SK-MEL-5 TRPM1 promoter luciferase, 24 h; at 12.5 µM; active compounds read high

inhibition, active:
Cc1cccc(NC(=O)c2nc(S(=O)(=O)Cc3ccccc3)ncc2Cl)c1 70.8%, Oc1c(CN2CCN(c3ccc(F)cc3)CC2)cc(Cl)c2cccnc12 70.7%, CCCCNC(=O)C(C)N(CCN(C)C)C(=O)CCCCCN1C(=O)NC(c2ccc(Cl)cc2)C(C(=O)OCc2ccccc2)=C1C (stereo not drawn) 94.5%, CN(C)CCCN(C(=O)c1ccc(S(=O)(=O)N2CCCCCC2)cc1)c1nc2ccc(Br)cc2s1 92.8%, Cc1cc2oc3ccc(NCCC4CCCN4C)cc3c(=O)c2cc1C (stereo not drawn) 82.2%, CCN1CCC(O)(/C=C/c2ccc(C)cc2)C(C(=O)/C=C/c2ccc(C)cc2)C1 (stereo not drawn) 77.1%, CC1C(C)N(C(=O)CCl)c2ccccc2N1C(=O)CCl (stereo not drawn) 91.3%, CN(c1ccc2nc3ccccc3c(=O)n2n1)C1CCCCC1 84.7%

inhibition, inactive:
O=C1NC(c2ccc(-c3ccccc3[N+](=O)[O-])o2)C(C(=O)c2ccc(Cl)cc2)C(O)(C(F)(F)F)N1 (stereo not drawn) 12.2%, CCc1ccc2nc(N(CCCN(C)C)C(=O)c3ccc4c(c3)OCCO4)sc2c1 -67.8%, O=C(NNC(=O)C1CCCC1)c1ccc(F)cc1 3.41%, Cc1cccc(NC(=O)c2nnn(-c3cccc(C(F)(F)F)c3)c2N)c1 -39.6%, COc1ccc(OC)c(-c2c(=O)n(OCc3ccccc3Br)c3ccccc3[n+]2[O-])c1 15.9%, Nc1ccc2[nH]c(=S)sc2c1 -7.16%, O=[N+]([O-])c1ccc(N=NNc2ccc([N+](=O)[O-])cc2)cc1 -19.3%, Cc1ccccc1-c1n[nH]c(=S)n1/N=C/c1ccc(-c2ccccc2Br)o1 10.7%, COc1cc(O)c2c(=O)c3c(O)c(O)ccc3oc2c1OC -1.36%, C#CCOCCOCCOCCNc1nc(N2CCOCC2)nc(N2CCN(C(=O)[C@H](Cc3ccc(O)cc3)n3cc(CCO)nn3)CC2)n1 4.74%, O=C(NNC(=S)NCCCN1CCOCC1)c1ccncc1 -1.68%, COc1cc(C(=O)N2CCN(C3CCC(C)CC3)CC2)cc(OC)c1OC (stereo not drawn) -0.962%, CCNC(=S)NCC 5.56%, Cc1ccc(C(C[N+](=O)[O-])c2c(C)cc3ccccn23)cc1 (stereo not drawn) 40.1%, CC(=NNC(=O)c1ccncc1)c1ccc(Cl)c(Cl)c1 -7.3%, C=CC1=C(C(=O)O)N2C(=O)[C@@H](NC(=O)/C(=N\OCC(=O)O)c3csc(N)n3)[C@H]2SC1 -2.96%, Cc1ccc(CNS(=O)(=O)CCNC(=O)c2ccccc2)cc1 -8.66%, CCOc1ccc(N/C=C/C(=O)c2cc(OC)c(OC)c(OC)c2)cc1 4.18%, COC(=O)C1=C(NC(=O)C(C)(C)C)CCS1 -3.02%, COc1ccc(CCNC(=O)c2cnc(Cl)c(Cl)c2)cc1 1.33%, CC(=O)Nc1ccc(Nc2cc(C)nc(Nc3ccc(NC(C)=O)cc3)n2)cc1 -5.88%, O=C(O)c1ccc(Cn2cnc3c(=S)nc[nH]c32)cc1 -0.814%, CCOc1ccc(CNC(=O)C2CCCN(c3nnc(C)c4c(C)n(-c5ccccc5)nc34)C2)cc1 (stereo not drawn) 48.5%, COc1ccc(CCN2C(=O)CC(N3CCC(C(N)=O)CC3)C2=O)cc1OC (stereo not drawn) 18.7%, O=C(CN1CCOc2ccccc21)N1CCC(Cc2ccccc2)CC1 5.49%, O=C(CSc1n[nH]c(-c2cccs2)n1)N1CCCCC1 -12.1%, CCCSC(=S)NC1CCS(=O)(=O)C1 (stereo not drawn) 17%, COc1ccc(C(CCNCc2ccccc2F)c2ccc(F)cc2)cc1 (stereo not drawn) -10.4%, CCOc1ccc(NC(=O)CSc2nc3ccccc3c(=O)n2Cc2cccs2)cc1 9.83%, COc1cc([N+](=O)[O-])ccc1NC(=O)COC(=O)CCOc1ccc(C)cc1 8.46%
